Experimental data reported in PubChem BioAssay (Tox21).
Where “and” joins values, the source holds several entries; their conditions need not be identical. Equal values may be shown once. Results filed as inconclusive are left out. Calls of active or inactive are those of the source. Calls follow the shape of the dose curve; as a rule, active = well fitted cell-killing curve with a large enough effect in the repeat runs; inconclusive = weak or mixed curves, or effect the other way; inactive = flat fitted curve, though single readings scatter.

Test: qHTS RealTime-Glo MT Cell Viability Assay in HEK293 cells - 40 hour (AID 1224874); also: nearly all actives have a fitted effect of over 50% in size
Details: RealTime-Glo luminescence; max response: active compounds read low
Source text: U.S. Tox21 Program National Center for Advancing Translational Sciences [NCATS] NIH Chemical Genomics Center [NCGC] U.S. Environmental Protection Agency [EPA] National Institutes of Environmental Health Sciences [NIEHS] National Toxicology Program [NTP] U.S. Food and Drug Administration [FDA] Tox21 Assay Overview: Measure of cell viability is critical in the cell-base assay. Analysis of cell viability is necessary for the characterization of cell responses to cytotoxic drugs and environmental stress. A RealTime-Glo MT Cell Viability Assay to monitor cell viability in real time of continues cell culture during 40 hours of compound treatment was used to screen Tox21 10K library compounds in Hek293 cells. The RealTime-Glo MT Cell Viability Assay is a nonlytic, homogeneous, bioluminescent method to measure cell viability in real time using a simple, plate-based method. The assay involves adding NanoLuc luciferase and a cell-permeant prosubstrate to cells in culture. Viable cells reduce the proprietary prosubstrate to generate a substrate for NanoLuc luciferase. This substrate diffuses from cells into the surrounding culture medium, where it is rapidly used by the NanoLuc Enzyme to produce a luminescent signal. The signal correlates with the number of viable cells, making the assay well suited for cytotoxicity studies.
Tox21 Assay Protocol Summary: The mixture of Hek293 cell suspension and reagents were dispensed at 600cells/6 ul/well in 1536-well tissue culture treated black solid bottom plates using a Multidrop dispenser. After the assay plates were incubated at a 37 C/5% CO2 incubator for 5 hours, 23 nL of compounds dissolved in DMSO, positive and negative controls was transferred to the assay plate by a pintool work station. The plates were incubated at 37 C for 40 hours. The luminescence intensity were measured at 0h, 8h, 16h, 24h, 32h and 40h time points using ViewLux plate reader during compound treatment.
% is scaled to controls: 0 for no effect and ±100 for the full control effect; potency is read from the fitted curve at half-maximal effect.

Compound | max response | Potency
CCOC(=O)C(=O)OCC | 6.27% (inactive) | –
CCOC(=O)c1ccc(C)cc1 | 8.25% (inactive) | –
COC(=O)CCSCCC(=O)OC | 0.851% (inactive) | –
COc1ccc2c(c1)CCCC2=O | 0.353% (inactive) | –
C=C(C)CS(=O)(=O)O | -0.0402% (inactive) | –
CC(C)(O)C(=O)c1ccccc1 | 1.69% (inactive) | –
C=C1CC[C@H]2C[C@@H]1C2(C)C | 5.42% (inactive) | –
Cc1ccc(=O)n(-c2ccccc2)c1 | 1.08% (inactive) | –
c1ccc(CC2=NCCN2)cc1 | -5.85% (inactive) | –
CCOC(=O)CC(C)=O | 14.1% (inactive) | –
COC(=O)c1c(Cl)c(Cl)c(C(=O)OC)c(Cl)c1Cl | -27.2% (inactive) | –
CN(C)CCCN1c2ccccc2CCc2ccc(Cl)cc21 | – | 34.7 µM (active) and 21.3 µM (active)
COc1ccc(CCN(C)CCCC(C#N)(c2cc(OC)c(OC)c(OC)c2)C(C)C)cc1OC (stereo not given) | – | 23.9 µM (active)
CCCCCCCCS(=O)(=O)Cl | 19.7% (inactive) | –
C[N+](C)(C)CC(O)CC(=O)[O-] (stereo not given) | -3.45% (inactive) | –
NCCc1cnc[nH]1 | -0.307% (inactive) | –
COC(=O)NN | 1.74% (inactive) | –
CC(=O)OC/C=C(\C)CC/C=C(\C)CCC=C(C)C | 12.3% (inactive) and 2.35% (inactive) | –
NS(=O)(=O)c1cc2c(cc1Cl)NC(C1CC3C=CC1C3)NS2(=O)=O (stereo not given) | 11.9% (inactive) | –
NC(=O)Nc1ccccc1 | 3.44% (inactive) | –

Compound | max response | Potency
FC(F)OC(Cl)C(F)(F)F (stereo not given) | 5.59% (inactive) | –
C1OCOCO1 | 2.99% (inactive) | –
CC(=O)Nc1ccc(S(N)(=O)=O)cc1 | 14.7% (inactive) | –
O=c1[nH]c(=O)n([C@H]2C[C@H](O)[C@@H](CO)O2)cc1I | 5.93% (inactive) | –
CC(C)(C)c1ccc(O)c(O)c1 | – | 20.2 µM (active) and 36 µM (active)
CC(C)OC(=O)c1ccccc1 | 0.492% (inactive) | –
Nc1c2c(nc3ccccc13)CCCC2O (stereo not given) | 24.6% (inactive) | –
C[N+](C)(C)CCCCCC[N+](C)(C)C | 3.71% (inactive) and 1.42% (inactive) | –
O=c1cc(CO)occ1O | 3.18% (inactive) | –
c1ccc([C@H]2CN3CCSC3=N2)cc1 | 3.46% (inactive) | –
C=C(C)C(=O)OCCCCCCCC(C)C | -8.22% (inactive) | –
C=CCOCC(CC)(CO)COCC=C | 5.04% (inactive) | –
Nc1cc(=O)[nH]c(N)n1 | 0.787% (inactive) | –
CCCCCCCCCCCCN(CCCCCCCCCCCC)CCCCCCCCCCCC | 0.0553% (inactive) | –
N=c1nc(N2CCCCC2)cc(N)n1O | -2.32% (inactive) | –
O=C(CCCN1CCC(O)(c2cccc(C(F)(F)F)c2)CC1)c1ccc(F)cc1 | – | 21.3 µM (active)
O=C(O)c1ccccc1OP(=O)(O)O | -0.358% (inactive) | –
CCCN1CCCC[C@H]1C(=O)Nc1c(C)cccc1C | 3.8% (inactive) | –
Cc1cnc(NS(=O)(=O)c2ccc(N)cc2)nc1 | 2.61% (inactive) | –
CC(C[N+](C)(C)C)OC(N)=O (stereo not given) | 4.17% (inactive) | –
